Test results taken from ChEMBL document CHEMBL4513146, “CO-ADD screening of Karazin Kharkiv National University (Ukraine) compounds”.
Potency and affinity values are given separately.

Experiments:
Klebsiella pneumoniae = details: Concentration 32 ug.mL-1;; ASSAY_TEST Inhibition of Bacterial Growth; detection method Absorption (OD600); MEDIA CAMHB; plate type 384well; NBS; CORNING #3640; time 18 hr
Candida albicans = details: Concentration 32 ug.mL-1; ASSAY_TEST Inhibition of Fungal Growth; detection method Absorption (OD530)
Cryptococcus neoformans = details: Concentration 32 ug.mL-1; ASSAY_TEST Inhibition of Fungal Growth; detection method Resazurin; Absorption (OD600-OD570); plate type 384well; NBS; CORNING #3640

Question: Which results are given for `O=c1n(Cc2nc(-c3ccc(F)cc3)no2)nc2ccc(-c3ccccc3)nn12`?
Answer: Inhibition (Klebsiella pneumoniae): 18.38%; Inhibition (Candida albicans): -1.53%; Inhibition (Cryptococcus neoformans): -18.94%

Question: Which results are given for `COc1ccccc1CNC(=O)Cn1nc2c(SCc3ccc(Cl)cc3)nccn2c1=O`?
Answer: Inhibition (Klebsiella pneumoniae): 9.05%; Inhibition (Candida albicans): 2.3%; Inhibition (Cryptococcus neoformans): -6.8%

Question: `O=C(CSc1nnc2c3cc(-c4ccc(F)cc4)nn3ccn12)NCc1ccccc1Cl` was tested. Which Inhibition (Klebsiella pneumoniae) did it give?
Answer: 4.63%

Question: What about the Inhibition (Candida albicans) of the same molecule?
Answer: 14.03%

Question: What about the Inhibition (Cryptococcus neoformans) of the same molecule?
Answer: -17.41%

Question: `CCCCc1ccc(NC(=O)CSc2nc3ccccc3n3c(CC)nnc23)cc1` was tested. Which Inhibition (Klebsiella pneumoniae) did it give?
Answer: 13.43%

Question: And the Inhibition (Candida albicans)?
Answer: 1.28%

Question: And the Inhibition (Cryptococcus neoformans)?
Answer: -16.72%

Question: What does the source list for `Cc1cc2nn(CC(=O)NCc3ccco3)c(=O)n2c(Nc2ccc(C)c(F)c2)n1`?
Answer: Inhibition (Klebsiella pneumoniae): 7.94%; Inhibition (Candida albicans): 7.51%; Inhibition (Cryptococcus neoformans): -7.03%

Question: What does the source list for `COc1cccc(CN(c2ccc(Cl)cc2)S(=O)(=O)c2ccc3nncn3c2)c1`?
Answer: Inhibition (Klebsiella pneumoniae): 6.15%; Inhibition (Candida albicans): 2.49%; Inhibition (Cryptococcus neoformans): -6.94%

Question: For `CCCNC(=O)CSc1nnc2c(=O)n(-c3ccc(F)cc3)ccn12`, which Inhibition (Klebsiella pneumoniae) is on record?
Answer: 12.9%

Question: What about the Inhibition (Candida albicans) of the same molecule?
Answer: 2.11%

Question: And the Inhibition (Cryptococcus neoformans)?
Answer: -15.58%

Question: How did the Inhibition (Klebsiella pneumoniae) turn out when `CCCCOc1ccc(-c2cc3c4nnc(SCC(=O)Nc5ccc(Cl)cc5)n4ccn3n2)cc1` was run?
Answer: 11.84%

Question: And the Inhibition (Candida albicans)?
Answer: 2.71%

Question: What about the Inhibition (Cryptococcus neoformans) of the same molecule?
Answer: -15.55%

Question: For `CCOc1ccc(NC(=O)Cn2nc3c4c5c(sc4ncn3c2=O)CCCC5)cc1`, which Inhibition (Klebsiella pneumoniae) is on record?
Answer: 5.11%

Question: And the Inhibition (Candida albicans)?
Answer: 2.52%

Question: What about the Inhibition (Cryptococcus neoformans) of the same molecule?
Answer: -9.01%

Question: Which Inhibition (Klebsiella pneumoniae) does the source give for `Cc1ccccc1Oc1nc2ccccc2n2c(=O)n(CC(=O)NCc3ccc4c(c3)OCO4)nc12` here?
Answer: 17.68%

Question: What about the Inhibition (Candida albicans) of the same molecule?
Answer: 19.82%

Question: What about the Inhibition (Cryptococcus neoformans) of the same molecule?
Answer: -16.39%

Question: `CCc1ccc(N(Cc2ccc(C)cc2)S(=O)(=O)c2cccn3c(CC)nnc23)cc1` was tested. Which Inhibition (Klebsiella pneumoniae) did it give?
Answer: 2.26%

Question: What about the Inhibition (Candida albicans) of the same molecule?
Answer: 5.38%

Question: And the Inhibition (Cryptococcus neoformans)?
Answer: -7.79%

Question: What does the source list for `COc1ccccc1-n1ccn2c(SCC(=O)Nc3ccc(C)cc3C)nnc2c1=O`?
Answer: Inhibition (Klebsiella pneumoniae): 11.64%; Inhibition (Candida albicans): 2.45%; Inhibition (Cryptococcus neoformans): -10.8%

Question: Which Inhibition (Klebsiella pneumoniae) does the source give for `CCCCc1ccc(NC(=O)Cn2nc3ccc(-c4ccc(C)c(C)c4)nn3c2=O)cc1` here?
Answer: 1.79%

Question: And the Inhibition (Candida albicans)?
Answer: 1.02%

Question: And the Inhibition (Cryptococcus neoformans)?
Answer: -8.31%

Question: Which results are given for `COc1ccc(NC(=O)Cn2nc3nc(N4CCOCC4)ccn3c2=O)cc1Cl`?
Answer: Inhibition (Klebsiella pneumoniae): 17.46%; Inhibition (Candida albicans): 1.98%; Inhibition (Cryptococcus neoformans): -8.34%

Question: How did the Inhibition (Klebsiella pneumoniae) turn out when `COc1cccc(Oc2nccn3c(=O)n(CC(=O)Nc4cc(C)c(Cl)cc4OC)nc23)c1` was run?
Answer: -0.9%

Question: What about the Inhibition (Candida albicans) of the same molecule?
Answer: 1.25%

Question: What about the Inhibition (Cryptococcus neoformans) of the same molecule?
Answer: -7.05%

Question: With `COc1ccc(-c2cc3c4nn(CC(=O)Nc5cccc(C(C)=O)c5)c(=O)n4ccn3n2)cc1` as the molecule, how does the Inhibition (Klebsiella pneumoniae) read?
Answer: 3.99%

Question: And the Inhibition (Candida albicans)?
Answer: 4.25%

Question: What about the Inhibition (Cryptococcus neoformans) of the same molecule?
Answer: -13.63%

Question: How did the Inhibition (Klebsiella pneumoniae) turn out when `COC(=O)c1cccc(NC(=O)Cn2nc3c(N4CCCCCC4)nccn3c2=O)c1` was run?
Answer: 3.15%

Question: What about the Inhibition (Candida albicans) of the same molecule?
Answer: 2.05%

Question: And the Inhibition (Cryptococcus neoformans)?
Answer: -12.46%

Question: How did the Inhibition (Klebsiella pneumoniae) turn out when `Cc1ccc(NC(=O)Cn2nc3c(Oc4ccccc4)nccn3c2=O)c(Cl)c1` was run?
Answer: -7.35%

Question: What about the Inhibition (Candida albicans) of the same molecule?
Answer: -1.78%

Question: And the Inhibition (Cryptococcus neoformans)?
Answer: -4%

Question: With `Cc1cccc(CN(c2cccc(F)c2)S(=O)(=O)c2ccc3nncn3c2)c1` as the molecule, how does the Inhibition (Klebsiella pneumoniae) read?
Answer: 14.36%

Question: And the Inhibition (Candida albicans)?
Answer: 3.33%

Question: And the Inhibition (Cryptococcus neoformans)?
Answer: -4.78%

Question: For `COc1ccc(-c2cc3c4nnc(CCC(=O)NCc5cccs5)n4ccn3n2)cc1`, which Inhibition (Klebsiella pneumoniae) is on record?
Answer: 6.72%

Question: And the Inhibition (Candida albicans)?
Answer: -0.32%

Question: What about the Inhibition (Cryptococcus neoformans) of the same molecule?
Answer: -11.02%

Question: With `CCC(Sc1nnc2c(=O)n(-c3ccccc3)ccn12)C(=O)Nc1ccc(OC)cc1OC` (stereo unspecified) as the molecule, how does the Inhibition (Klebsiella pneumoniae) read?
Answer: 9.44%

Question: What about the Inhibition (Candida albicans) of the same molecule?
Answer: 2.91%

Question: What about the Inhibition (Cryptococcus neoformans) of the same molecule?
Answer: -10.74%

Question: Which results are given for `Cc1cc(C)cc(Nc2nc(C)cc3nn(CC(=O)NC4CCCCC4)c(=O)n23)c1`?
Answer: Inhibition (Klebsiella pneumoniae): 13.04%; Inhibition (Candida albicans): 1.39%; Inhibition (Cryptococcus neoformans): -8.46%

Question: Which results are given for `Cc1ccc(C)c(Cn2nc3c(=O)n(-c4cccc(Cl)c4C)ccn3c2=O)c1`?
Answer: Inhibition (Klebsiella pneumoniae): 3.77%; Inhibition (Candida albicans): 2.62%; Inhibition (Cryptococcus neoformans): -13.68%

Question: With `CCOC(=O)N1CCN(C(=O)CCc2nnc3c4cc(-c5ccc(F)cc5)nn4ccn23)CC1` as the molecule, how does the Inhibition (Klebsiella pneumoniae) read?
Answer: 12.38%

Question: What about the Inhibition (Candida albicans) of the same molecule?
Answer: 2.97%

Question: And the Inhibition (Cryptococcus neoformans)?
Answer: -14.63%

Question: Which Inhibition (Klebsiella pneumoniae) does the source give for `Cc1ccc(Cl)cc1NC(=O)CSc1nc2ccccc2n2c(C(C)C)nnc12` here?
Answer: 7.66%

Question: And the Inhibition (Candida albicans)?
Answer: 11.96%

Question: And the Inhibition (Cryptococcus neoformans)?
Answer: -19.47%

Question: For `CCCN(C)c1nccn2c(=O)n(CC(=O)Nc3ccc(F)cc3)nc12`, which Inhibition (Klebsiella pneumoniae) is on record?
Answer: 16.44%

Question: What about the Inhibition (Candida albicans) of the same molecule?
Answer: 1.98%

Question: What about the Inhibition (Cryptococcus neoformans) of the same molecule?
Answer: -8.83%

Question: `Cc1nnc2c(=O)n(CC(=O)Nc3ccccc3F)c3ccccc3n12` was tested. Which Inhibition (Klebsiella pneumoniae) did it give?
Answer: 0.65%

Question: And the Inhibition (Candida albicans)?
Answer: 3.67%

Question: And the Inhibition (Cryptococcus neoformans)?
Answer: -6.39%

Question: Which results are given for `CCOc1ccc(-n2ccn3c(SCC(=O)Nc4ccc(C)cc4Cl)nnc3c2=O)cc1`?
Answer: Inhibition (Klebsiella pneumoniae): 9.51%; Inhibition (Candida albicans): 5.12%; Inhibition (Cryptococcus neoformans): -6.58%

Question: How did the Inhibition (Klebsiella pneumoniae) turn out when `CCCn1c(=O)c2sccc2n2c(CCC(=O)NCCC34CC5CC(CC(C5)C3)C4)nnc12` was run?
Answer: 9.89%

Question: And the Inhibition (Candida albicans)?
Answer: 5.72%

Question: And the Inhibition (Cryptococcus neoformans)?
Answer: -25.69%

Question: What does the source list for `COc1ccc(NC(=O)Cn2c(=O)c3nnc(C(C)C)n3c3ccccc32)cc1`?
Answer: Inhibition (Klebsiella pneumoniae): 10.47%; Inhibition (Candida albicans): 4.15%; Inhibition (Cryptococcus neoformans): -13.18%

Question: How did the Inhibition (Klebsiella pneumoniae) turn out when `CCc1ccccc1NC(=O)Cn1nc2cc(C)nc(Nc3ccc(F)c(C)c3)n2c1=O` was run?
Answer: 11.82%

Question: And the Inhibition (Candida albicans)?
Answer: 5.42%

Question: What about the Inhibition (Cryptococcus neoformans) of the same molecule?
Answer: -2.36%

Question: `COc1cc(OC)c(NC(=O)Cn2nc3c(SC4CCCCC4)nccn3c2=O)cc1Cl` was tested. Which Inhibition (Klebsiella pneumoniae) did it give?
Answer: 9.62%

Question: What about the Inhibition (Candida albicans) of the same molecule?
Answer: 7.28%

Question: And the Inhibition (Cryptococcus neoformans)?
Answer: -20.84%
